Source: PubChem BioAssay
Pf apPOL inh – Pf-apPOL DNA polymerase inhibition. actives 0.25% (n = 210,000). Recombinant Pf-apPOL, molecular beacon fluorescence, 1.5 h. inhibition, % at 10 µM
mHTT CaM bind – mHTT-calmodulin interaction abrogation. P42858. AlphaScreen His-mHTT/GST-CaM binding, luminescence. inhibition, % at 15 µM. actives 3.6% (n = 190,000). AID 1671202
Large screens that a line does not name were inactive; ! = not confirmed by another sample. The full list was thinned out, with hits kept by preference. Rule as the data show it: active = inhibition above about 50%; inactive = the rest.

Cc1ccc(C)c(N2CCN(C(=O)c3ccc(-c4nccnc4N(C)C)cc3)CC2)c1	mHTT CaM bind 94
N#CCCSc1sc2c(O)cc(=O)[nH]c2c1C#N	none (no result: Pf apPOL inh)
COc1ccc(C2=NC3(CCN(C(C)=O)CC3)NC(c3cc(Cl)ccc3O)C2)cc1 (stereo unspecified)	mHTT CaM bind 99
Cc1c(Cl)cccc1NC(=O)N1CCC2(CC1)Nc1cc(F)ccc1-n1cccc12	none
Cc1cc(Cl)ccc1OCC(O)CN1CCOCC1 (stereo unspecified)	none
Cc1noc(C)c1C1CCCN1C(=O)c1cnn2c(C(F)F)cc(-c3ccccc3)nc12 (stereo unspecified)	none
Cc1ccccc1OCC(O)CN1C(C)(C)CC(O)CC1(C)C (stereo unspecified)	none
COc1cc(OC)c2c(-c3ccccc3)cc(=O)oc2c1C(CC(=O)N1CCCC1)c1ccc2c(c1)OCO2 (stereo unspecified)	mHTT CaM bind 69
CCCCN(CC)C(=O)CSc1nc2n[nH]c(C)c2c(=N)n1-c1cccc(C)c1	none
O=C(Nc1ccc2c(c1)OCO2)C1CCN(c2cc(N3CCSCC3)ncn2)CC1	none
O=C1CCN(CCc2ccccc2)CCN1[C@H](COc1ccccc1)c1ccccc1	mHTT CaM bind 100
Cc1cccc(C)c1NC(=O)CN(c1ccc(F)cc1)S(=O)(=O)c1ccc2c(c1)OCCO2	none
O=C(CCc1conc1-c1ccccc1)NCc1cccc(F)c1	none
O=C(CSc1nnc(-c2ccco2)c(-c2ccco2)n1)Nc1ccc(Cl)cc1	mHTT CaM bind 99
Cc1ccc(OCC(O)CNC(C)(C)C)cc1C (stereo unspecified)	none
O=C(NCCc1cscn1)C1CSCN1C(=O)CSc1ccccc1 (stereo unspecified)	none
O=C(c1csc(CN2CCN(c3ccc(Cl)cc3)CC2)n1)N1CCCC1	none
O=C(Cc1cccc(F)c1)Nc1nnc(C2CC(=O)N(c3ccc(F)cc3)C2)o1 (stereo unspecified)	mHTT CaM bind 74
O=C(COc1ccccc1/C=C1/NC(=O)N(Cc2ccccc2F)C1=O)Nc1ccc(F)cc1	none
COc1ccccc1-c1c(Cc2ccccc2)[nH]n2c(=O)c3c(nc12)CCCC3	none
CCSc1ccccc1C(=O)Nc1ccccc1-c1nc2ccccc2[nH]1	mHTT CaM bind 61
Cc1cc(=O)n(CC(=O)Nc2ccccc2)c(N2CCCCC2)n1	none
O=C(CN1CCc2ccccc2C1C(=O)N1CCCCC1)NCc1ccc(F)cc1Cl (stereo unspecified)	none
Cc1cccc(-c2cc3n(n2)CCCN(C(=O)CCCc2ccccc2)C3)c1	mHTT CaM bind 56
COc1ccccc1N=Cc1cc(OC)c(OCc2ccccc2)cc1[N+](=O)[O-]	mHTT CaM bind 95
CCn1ccc(C(=O)N2CCc3[nH]nc(-c4ccc(F)cc4)c3C2)n1	none
N#Cc1ccccc1N1C(=O)C2C3C=CC(CC3)C2C1=O (stereo unspecified)	none
CN1C(=C(O)c2ccccc2)C(=O)c2ccccc2S1(=O)=O	none
COc1cccc(CN2CCc3nc(Nc4ccc5c(c4)OCCO5)ncc3C2)c1OC	none
COc1ccc(CN2CCN(C(=O)CC(C)C)CC2)c(OC)c1	none
Cc1ccnc(NC(c2ccccc2C)c2ccc3cccnc3c2O)c1 (stereo unspecified)	mHTT CaM bind 99
Cn1c(N2CCC(C(=O)Nc3ccc4c(c3)OCCO4)CC2)cc(=O)n(C)c1=O	mHTT CaM bind 57
COc1cccc(COC2CCCN(C(=O)c3cccs3)C2)c1 (stereo unspecified)	none
Cc1ccccc1NC(=O)C1CC(=O)N(CCc2c[nH]c3ccc(F)cc23)C1 (stereo unspecified)	none
CCCC(=O)Nc1nnc(C2CC(=O)N(c3ccc(Cl)cc3)C2)o1 (stereo unspecified)	none
O=C(NCc1ccccn1)C(=O)Nc1cccc(C(F)(F)F)c1	none
C=CCNc1nc(-c2c(C)nc3ccccn23)cs1	none
CCCCN1COc2ccc3c4c(oc3c2C1)C(=O)c1ccccc1C4=O	mHTT CaM bind 69.6
Cc1ccc(N(C)S(=O)(=O)c2ccc3[nH]cc(C(=O)N4CCCCCC4)c(=O)c3c2)cc1C	mHTT CaM bind 58
Cc1ccc(-n2nc(C)c3c2OC(N)=C(C#N)C3c2ccco2)cc1 (stereo unspecified)	mHTT CaM bind 60
COC(=O)c1cnc(Sc2n[nH]c(=O)n2-c2ccc(Cl)cc2)c([N+](=O)[O-])c1	none (no result: mHTT CaM bind)
N#CC1=C(SCC(=O)Nc2ccccc2)NC(=O)C(C#N)C12CCCC2 (stereo unspecified)	none
COc1cc(OC)c(OC)cc1C=C1Oc2c(ccc(O)c2CN2CCCC(C)C2)C1=O (stereo unspecified)	mHTT CaM bind 51.3
CC(C)c1ccc2oc(=O)cc(-c3cc4ccccc4o3)c2c1	none
COc1ccccc1CN1C(=O)c2ccccc2C1C(=O)NC1CCCCC1 (stereo unspecified)	none
Cc1ccccc1NC(=O)Cn1nc2c(cc1=O)CC(C)CC2 (stereo unspecified)	none
COCCN(Cc1ccncc1)S(=O)(=O)c1cc(C)c(C)cc1OC	none
O=C(c1ccc2c(c1)C1C=CCC1C(c1ccc([N+](=O)[O-])cc1)N2)N1CCCCCC1 (stereo unspecified)	mHTT CaM bind 96
COc1c(Br)cc(Br)cc1/C=N/Nc1nncn1N	none (no result: Pf apPOL inh)
Cc1ccc2n1CCN(C(=O)NCc1ccccc1)C2C(C)C (stereo unspecified)	none
O=C1CCN(CCc2ccccc2)CCN1[C@H](CSc1ccc(Br)cc1)Cc1ccccc1	mHTT CaM bind 74.6!
O=c1[nH]c2ccc(S(=O)(=O)NCc3ccc4c(c3)OCO4)cc2[nH]c1=O	none
Cc1cccc(Nc2nccc(C3CCCN(C(=O)Cc4cccs4)C3)n2)c1 (stereo unspecified)	mHTT CaM bind 63
COc1ccccc1CCNC(=O)CC1CCN(C(=O)c2ccc(C)cc2)CC1	none
Cc1c(C(O)=C2C(=O)C(=O)N(CCN(C)C)C2c2ccco2)cnn1-c1ccccc1 (stereo unspecified)	none
O=C1C(Nc2cccc(I)c2)=C(N2CCOCC2)C(=O)c2ccccc21	mHTT CaM bind 86
CCCCOc1ccc2c(c1)C(=O)c1cc(OCCCC)ccc1-2	none
Cc1cc(OCC(O)CNC(C)c2ccccc2)ccc1Cl (stereo unspecified)	mHTT CaM bind 100
COc1cccc(N2CC(C(=O)Nc3nnc(SCc4ccccc4)s3)CC2=O)c1 (stereo unspecified)	none
Cc1ccc(-c2cc(C(=O)NCc3cccnc3)c3ccccc3n2)cc1C	none
O=C1C2C(c3cccc(/C=C/c4ccccc4)c3)CC=CC2C(c2ccc3ccccc3c2)N1Cc1ccccc1 (stereo unspecified)	none
O=C(CCN1CCN(C2c3ccccc3-c3ccccc32)CC1)Nc1cccc(C(F)(F)F)c1	mHTT CaM bind 69.0
COc1cccc(CNC(=O)C2(C)CCCN(C(=O)Nc3ccc(C)c(Cl)c3)C2)c1 (stereo unspecified)	none
CCOC(=O)c1nsc(C(C)=NNc2ccccc2)c1N	none (no result: mHTT CaM bind)
Oc1c(C(Nc2ccccn2)c2ccc3c(c2)OCO3)ccc2cccnc12 (stereo unspecified)	mHTT CaM bind 99
COc1cc(SC)ccc1C(=O)Nc1nc2ccc(S(C)(=O)=O)cc2s1	mHTT CaM bind 63
CCc1[nH]nc(-c2cccc(OC)c2)c1NC(=O)C1CCCC1	none
CC1(C)S[C@@H]2[C@H](NC(=O)COc3ccccc3)C(=O)N2[C@H]1C(=O)OCc1cccc2cccnc12	mHTT CaM bind 51
O=C(CC1CSc2nc3c(c(=O)n21)CCCC3)NCCc1c[nH]c2ccccc12 (stereo unspecified)	none
O=C(NC1CC1)C1CCN(c2nc3cc(Cl)ccc3s2)CC1	none
COc1cc(OC)c2c(c1C(CCN1CCCC1)c1ccc(N(C)C)cc1)OC(=O)CC2c1ccc(N(C)C)cc1 (stereo unspecified)	mHTT CaM bind 100
Cc1ccc(C2C(CN3CCOCC3)=C(c3ccccc3)Oc3ccccc32)cc1 (stereo unspecified)	none
C=C1CCN([C@@H](Cc2ccccc2)C(=O)NCc2ccc(Cl)c(Cl)c2)S(=O)(=O)c2ccccc21	none
O=C(c1ccoc1)N1CCCC2(C1)Nc1ccccc1NC2=NC1CCCC1 (stereo unspecified)	mHTT CaM bind 69
